Pf growth 96h – P. falciparum growth inhibition at 96 hours. P. falciparum luciferase reporter growth, 96 h. Potency, µM (series often up to 28.7 µM), hits mostly inhibitors. 6.9% of 320,000 active
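96 h incubation, 37 C, 5% CO2, of luciferase-reporter P. falciparum-infected RBCs (2% hematocrit, 0.05% parasitemia final) with test compounds; endpoint luminescence.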
CHX counter – affects cycloheximide protein synthesis inhibition readout, counter-screen | 12% of 300,000 active | max response, % | cell reporter, cycloheximide protein synthesis inhibition counterscreen; in the data active means max response mostly above about 13%, no sharp cut-off; inactive means mostly below about 14%; further: read at 38.3 µM for the half of the compounds with a filed dose
Pf growth 48h – P. falciparum growth inhibition at 48 hours (one generation); Potency, µM (doses to about 28.7 µM), most hits filed as inhibitors; P. falciparum luciferase growth in erythrocytes, 48 h; 5.9% of 310,000 active; AID 504832
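First compound was added to culture medium, then infected red cells at 0.1% parasitemia and 2% hematocrit (final). After incubation at 37 C under 5% CO2, luciferase detection reagent was dispensed and light output recorded.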
Shiga inhibitor – blocks Shiga toxin action in Vero cells; Vero cells, Shiga toxin protein synthesis inhibition reporter; inhibition, % at 38.7 µM; 9.2% of 290,000 active; AID 2315; in the data active means inhibition mostly above about 28%, no sharp cut-off; inactive means mostly below about 43%
LmPK inh – inhibitors of Leishmania mexicana pyruvate kinase; Q27686; purified LmPK, Kinase-Glo ATP luminescence, 1 h; Potency, µM (highest dose often 57.5 µM), hits mostly inhibitors; 0.37% of 290,000 active; AID 1721
Target sequence (Q27686 whole entry, looked up): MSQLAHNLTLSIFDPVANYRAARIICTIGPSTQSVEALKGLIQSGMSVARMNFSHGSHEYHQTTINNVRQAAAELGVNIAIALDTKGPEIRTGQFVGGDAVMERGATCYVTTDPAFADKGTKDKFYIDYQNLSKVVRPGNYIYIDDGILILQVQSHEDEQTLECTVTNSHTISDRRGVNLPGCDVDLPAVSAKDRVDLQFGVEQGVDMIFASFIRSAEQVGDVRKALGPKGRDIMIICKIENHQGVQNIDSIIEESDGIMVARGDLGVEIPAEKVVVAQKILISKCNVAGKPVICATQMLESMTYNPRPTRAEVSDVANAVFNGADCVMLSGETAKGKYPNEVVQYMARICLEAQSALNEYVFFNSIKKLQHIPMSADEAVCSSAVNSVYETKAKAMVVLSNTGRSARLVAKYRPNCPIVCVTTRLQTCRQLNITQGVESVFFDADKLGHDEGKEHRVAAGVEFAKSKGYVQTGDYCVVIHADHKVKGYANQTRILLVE
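Kinase-Glo luminescence read after 1 h RT reaction of 0.1 nM LmPK with 0.5 mM PEP and 0.1 mM ADP. Activity scaled between uninhibited and enzyme-free controls.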
A number is an active result. Only some compounds are listed: those with a hit (about 22% of all), similar ones and a draw of the others. Unless noted, the call rests on the fitted dose curve; in most records, active means well fitted inhibition curve with a large enough effect; inconclusive means small, poorly fitted or top-dose-only effect, or another doubt; inactive means no such curve, though single readings can be large or run the other way.

Screening CCCCN(CCO)c1ncnc2sc(-c3ccccc3)cc12 returned Pf growth 96h inactive, CHX counter inactive, Shiga inhibitor inactive and LmPK inh inactive.
O=C(CN(c1ccccc1F)S(=O)(=O)c1ccccc1)Nc1ccc2c(c1)OCCO2 was read as Pf growth 96h 4.1µM, CHX counter 48, Pf growth 48h inactive, Shiga inhibitor 120 and LmPK inh inactive.
Cc1nc(-c2ccc(NC(=O)/C=C\C(=O)O)cc2)cs1 was read as Pf growth 96h inactive, CHX counter 18, Pf growth 48h inactive, Shiga inhibitor 50 and LmPK inh inactive.
OCCC1CN(Cc2ccon2)CCN1CCc1ccccc1 (stereo not given) was read as Pf growth 96h 13µM, CHX counter inactive, Pf growth 48h inactive, Shiga inhibitor inactive and LmPK inh inactive.
For CC(CCc1ccccc1)NC(=O)c1ccccc1F (stereo not given) the results were Pf growth 96h inactive, CHX counter inactive, Pf growth 48h inactive, Shiga inhibitor inactive and LmPK inh inactive.
`Cc1cc(Cl)ccc1OCC(=O)NCC(c1cccs1)N1CCOCC1` (stereo not given) gave Pf growth 96h inconclusive and Pf growth 48h 13µM.
Screening O=S(=O)(c1cccs1)N1CCN(c2ccc(O)cc2)CC1 returned Pf growth 96h inconclusive, CHX counter 15.3, Pf growth 48h inconclusive, Shiga inhibitor inactive and LmPK inh inactive.
Screening O=C(O)c1ccccc1OCC1CCCO1 (stereo not given) returned Pf growth 96h inactive, CHX counter inactive, Pf growth 48h inactive, Shiga inhibitor inactive and LmPK inh inactive.
For CCOC(=O)Cc1csc(SCC(=O)NC2CCCC2)n1 the results were Pf growth 96h inactive and Pf growth 48h inactive.
For CC1=C(C(=O)Nc2ccccc2)C(c2ccncc2)C(C#N)=C(SCC(=O)NC2CC2)N1 (stereo not given) the results were Pf growth 96h inconclusive, CHX counter inactive, Pf growth 48h inactive, Shiga inhibitor inactive and LmPK inh inactive.
`O=C(CCNS(=O)(=O)c1cccc2nsnc12)NCCC1=CCCCC1` gave Pf growth 96h inactive, CHX counter inactive, Pf growth 48h inactive, Shiga inhibitor inactive and LmPK inh inactive.
For COc1ccc(/C=C2\SC(=O)N(CCn3cnnn3)C2=O)cc1 the results were Pf growth 96h inactive, CHX counter 37.3, Pf growth 48h inactive, Shiga inhibitor 82.9 and LmPK inh inactive.
Cc1ccc([N+](=O)[O-])cc1S(=O)(=O)NCCc1c(C)[nH]c2c(C)cccc12 was read as Pf growth 96h 9.3µM, CHX counter inactive, Pf growth 48h inactive, Shiga inhibitor inactive and LmPK inh inactive.
N/C(=N\OC(=O)/C=C/c1ccccc1Cl)c1cccnc1 was read as Pf growth 96h inconclusive, CHX counter 63, Pf growth 48h inactive, Shiga inhibitor 112 and LmPK inh inactive.
For CCOC(=O)C1CCCN(S(=O)(=O)c2ccc(S(=O)(=O)N3CCCC3)cc2)C1 (stereo not given) the results were Pf growth 96h inactive and Pf growth 48h inconclusive.
Screening COc1cc(N=Cc2c(CO)cnc(C)c2O)cc(OC)c1OC returned Pf growth 96h inactive, CHX counter inactive, Pf growth 48h inactive, Shiga inhibitor inactive and LmPK inh inactive.
`Cc1ccc(C)c(NC(=O)Cn2cc(C(=O)C3CC3)c3ccccc32)c1` gave Pf growth 96h inactive, CHX counter inactive, Pf growth 48h inconclusive, Shiga inhibitor inactive and LmPK inh inactive.
`O=C(Nc1ccc(Cl)c(Cl)c1)c1ccc(Cl)c(Cl)c1` gave Pf growth 96h inactive, CHX counter 50.3, Pf growth 48h inactive, Shiga inhibitor 88.7 and LmPK inh inactive.
For Cc1ccccc1CSCCNC(=O)c1ccccc1 the results were Pf growth 96h inactive, CHX counter inactive, Pf growth 48h 12µM, Shiga inhibitor inactive and LmPK inh inactive.
`O=C(CCC1CCCCC1)NNC(=O)NC12CC3CC(CC(C3)C1)C2` gave Pf growth 96h inactive, CHX counter inactive, Shiga inhibitor inactive and LmPK inh inactive.
Screening C/C(N)=C(/C#N)C(=O)CSc1ncnc2ccccc12 returned Pf growth 96h inactive, CHX counter inactive, Pf growth 48h inactive, Shiga inhibitor inactive and LmPK inh inactive.
Screening COC(=O)c1c(NC(=O)c2ccccc2F)sc(C(=O)N2CCOCC2)c1C returned Pf growth 96h inactive, CHX counter inactive, Pf growth 48h inactive, Shiga inhibitor inactive and LmPK inh inactive.
For O=C(N/N=C/c1cccc(O)c1)c1csc2ccccc12 the results were Pf growth 96h inactive, CHX counter 49, Pf growth 48h inactive, Shiga inhibitor 87 and LmPK inh inactive.
C#CCOCCOCCOCCNc1nc(N2CCN(C(=O)[C@H](Cc3cc4ccccc4[nH]3)n3cc([C@@H](N)Cc4ccc(O)cc4)nn3)CC2)nc(N2CCN(C(=O)[C@H](Cc3cc4ccccc4[nH]3)n3cc([C@@H](N)CC(C)C)nn3)CC2)n1 was read as Pf growth 96h 10µM, CHX counter inactive, Pf growth 48h 13µM, Shiga inhibitor inactive and LmPK inh inactive.
`COC(=O)c1ccc(NC(=O)C(=O)N2CCN(C(=S)Nc3cccc(C)c3C)CC2)cc1` gave Pf growth 96h 0.47µM, CHX counter inactive, Pf growth 48h inactive, Shiga inhibitor inactive and LmPK inh inactive.
For COc1cc(CN2CCC(C(=O)NCC(C)(C)CN(C)C)CC2)ccc1OCc1ccccc1 the results were Pf growth 96h inconclusive, CHX counter inactive, Pf growth 48h 9.3µM and LmPK inh inactive.
Cc1ccc(-n2nnnc2CNC(=O)c2ccc3c(c2)OCO3)cc1C was read as Pf growth 96h inactive, CHX counter inactive, Pf growth 48h inactive, Shiga inhibitor inactive and LmPK inh inactive.
COc1ccc(C(=O)N2CCCC(CCC(=O)NCc3ccc(F)c(F)c3)C2)cc1F (stereo not given) was read as Pf growth 96h inactive, CHX counter inactive, Pf growth 48h inactive, Shiga inhibitor inactive and LmPK inh inactive.
COc1cccc(CNC(=O)C2Cc3cc(S(=O)(=O)N4CCCC4)ccc3N2C(C)=O)c1OC (stereo not given) was read as Pf growth 96h 14.7µM, CHX counter inactive, Pf growth 48h inactive, Shiga inhibitor inactive and LmPK inh inactive.
CCCc1nc2oc3ccccc3c(=O)c2c(=O)n1-c1ccc(C)cc1 was read as Pf growth 96h inactive, CHX counter 36, Pf growth 48h inactive, Shiga inhibitor 66 and LmPK inh inactive.
For Cc1cc(S(=O)(=O)N2CCOCC2)ccc1NC(=O)c1ccc(F)cc1 the results were Pf growth 96h inactive, CHX counter inactive, Pf growth 48h inactive and LmPK inh inactive.
`Cc1cc(C)cc(OCC(=O)O/N=C(\N)c2ccccn2)c1` gave Pf growth 96h inconclusive, CHX counter inactive, Pf growth 48h inactive, Shiga inhibitor inactive and LmPK inh inactive.
Screening NC(N)=NCCC[C@H](N)C(=O)NCC(=O)N[C@@H](CC(=O)O)C(=O)O returned CHX counter inactive and Shiga inhibitor inactive.
Screening COc1ccc(N2CC(C(=O)Nc3nnc(SCCC4OCCO4)s3)CC2=O)cc1 (stereo not given) returned Pf growth 96h 13µM, CHX counter inactive, Pf growth 48h inconclusive, Shiga inhibitor inactive and LmPK inh inactive.
For Cc1nn(-c2ccccc2)c(C)c1-c1nnc(-c2c(C)nn(-c3ccccc3)c2C)o1 the results were Pf growth 96h inconclusive, CHX counter inactive, Pf growth 48h 11.7µM, Shiga inhibitor inactive and LmPK inh inactive.
`CCOc1cc(C(N)=O)cc(Cl)c1OCc1ccccc1` gave Pf growth 96h inactive, CHX counter inactive, Pf growth 48h inactive, Shiga inhibitor inactive and LmPK inh inactive.

Source: PubChem (National Center for Advancing Translational Sciences (NCATS))
